According to the supplement of paper PMC6555819:

Legend:
Assay in all cases: PBM binding z-score (relative to random genomic background probes); higher = stronger binding; sequences stand for … in GC…GCGATTGACAGCGTAGAATGAAGG
[1] = test system: RARb homodimer (NR concentration 270 nM)
How it was run: (§1)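 Ligand-free nuclear receptor dimers were applied to custom Agilent 4×180K protein-binding microarrays whose double-stranded probes carried direct-repeat seeds, single-nucleotide variants, half-site ablations and random human genomic background sequences in 34-nt variable regions. Incubation lasted 1 h. Binding z-scores were computed against the random background probes from regression-normalized fluorescence.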

[2] = test system: RARg:RXRa (NR concentration 270 nM, RXRa partner concentration 90 nM)
How it was run: as §1

[3] = test system: RARg homodimer (NR concentration 270 nM)
How it was run: as §1

[4] = test system: RXRa DBDmut IVT, anti-RXR (DBD mutation: RXRa K156A/R161A, NR concentration 90 nM)
How it was run: as §1

[5] = test system: RXRa homodimer (NR concentration 180 nM)
How it was run: as §1

[6] = test system: THRa:RXRa (NR concentration 90 nM, RXRa partner concentration 90 nM)
How it was run: as §1

[7] = test system: THRa homodimer (NR concentration 90 nM)
How it was run: as §1

[8] = test system: VDR homodimer (NR concentration 270 nM)
How it was run: as §1

CAAACTAGGTCAACAGGTCAAAGTCCGCTTCCCG
PBM binding z-score [1]: 4.94 | PBM binding z-score [2]: 6.85 | PBM binding z-score [3]: 6.36 | PBM binding z-score [4]: 2.45 | PBM binding z-score [5]: 5.98 | PBM binding z-score [6]: 3.78 | PBM binding z-score [7]: 1.9 | PBM binding z-score [8]: 2.78

CCTAGCAGGCCAATCTGGGTCACTCATGGCTTGA
PBM binding z-score [1]: 2.19 | PBM binding z-score [2]: 0.859 | PBM binding z-score [3]: 1.37 | PBM binding z-score [4]: 0.157 | PBM binding z-score [5]: 0.53 | PBM binding z-score [6]: 3.19 | PBM binding z-score [7]: 0.363 | PBM binding z-score [8]: 0.00452

CAAACTAGGTCAACGGTCAAAGTCGAGCCAACCA
PBM binding z-score [1]: 3.76 | PBM binding z-score [2]: 4.94 | PBM binding z-score [3]: 5.4 | PBM binding z-score [4]: 2.12 | PBM binding z-score [5]: 4.02 | PBM binding z-score [6]: 3.14 | PBM binding z-score [7]: 1.31 | PBM binding z-score [8]: 1

CCTACTGGGCCAAAGGTCATTGAGTCCAATGCTC
PBM binding z-score [1]: 4.88 | PBM binding z-score [2]: 5.8 | PBM binding z-score [3]: 4.63 | PBM binding z-score [4]: 1.78 | PBM binding z-score [5]: 6.07 | PBM binding z-score [6]: 3.57 | PBM binding z-score [7]: 0.746 | PBM binding z-score [8]: 4.9

AGTCAAAGTTCAGGACGAGCTAACGTAAAGCACG
PBM binding z-score [1]: 2.77 | PBM binding z-score [2]: 4.22 | PBM binding z-score [3]: 4.84 | PBM binding z-score [4]: 2.68 | PBM binding z-score [5]: 2.83 | PBM binding z-score [6]: 1.95 | PBM binding z-score [7]: 0.278 | PBM binding z-score [8]: 1.5

ACTATTAGTTGAGACGAGTGCAACCGATAGGTTG
PBM binding z-score [1]: -0.322 | PBM binding z-score [2]: 0.00696 | PBM binding z-score [3]: 0.277 | PBM binding z-score [4]: 0.58 | PBM binding z-score [5]: 0.199 | PBM binding z-score [6]: 0.501 | PBM binding z-score [7]: -0.775 | PBM binding z-score [8]: 1.49

TCTGCTAGGTCAACGATGTTCAGCTAATCTGCTA
PBM binding z-score [1]: 2.97 | PBM binding z-score [2]: 3.73 | PBM binding z-score [3]: 4.24 | PBM binding z-score [4]: 1.03 | PBM binding z-score [5]: 2.47 | PBM binding z-score [6]: 2.73 | PBM binding z-score [7]: 0.88 | PBM binding z-score [8]: -0.288

ACTATGAGTTGACTTAGGGCAACCGATACGACGC
PBM binding z-score [1]: 1.06 | PBM binding z-score [2]: 1.07 | PBM binding z-score [3]: 1.2 | PBM binding z-score [4]: 1.49 | PBM binding z-score [5]: 0.819 | PBM binding z-score [6]: 2.22 | PBM binding z-score [7]: 0.414 | PBM binding z-score [8]: 1.26

ATATGTAGGTTCGCTGGGGTCATTCAGACTAGGC
PBM binding z-score [1]: 3.35 | PBM binding z-score [2]: 4.07 | PBM binding z-score [3]: 2.35 | PBM binding z-score [4]: 3.6 | PBM binding z-score [5]: 5.54 | PBM binding z-score [6]: 4.11 | PBM binding z-score [7]: 3.34 | PBM binding z-score [8]: 9.1

GCTGCTAGGACAGGTTGGTCAGCTAACGGGTACG
PBM binding z-score [1]: 0.214 | PBM binding z-score [2]: -0.345 | PBM binding z-score [3]: 0.153 | PBM binding z-score [4]: -0.341 | PBM binding z-score [5]: -0.463 | PBM binding z-score [6]: -0.106 | PBM binding z-score [7]: -0.393 | PBM binding z-score [8]: -0.149
